Pf growth 96h: inhibits malaria parasite growth, 96 h. P. falciparum luciferase reporter growth, 96 h. Potency, µM (series often up to 28.7 µM), actives largely listed as inhibitors. 320,000 tested, 6.9% active
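Cell-based qHTS: luciferase-tagged P. falciparum in erythrocytes (2% hematocrit, 0.05% parasitemia final) incubated with compounds for 96 hours, 37 C, 5% CO2; luciferase detection reagent then added and luminescence measured.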
Shiga toxin inh: blocks Shiga toxin action in Vero cells | Vero cells, Shiga toxin protein synthesis inhibition reporter | inhibition, % at 38.7 µM | AID 2315 | 290,000 tested, 9.2% active; in the data active means inhibition mostly above about 28%, no sharp cut-off; inactive means mostly below about 43%
Marburg entry inh: inhibitors of Marburg virus binding or cell entry | Marburg virus pseudotyped entry inhibition, cell reporter | Potency, µM (doses to about 37.8 µM), most hits filed as inhibitors | 300,000 tested, 1.8% active; calls by dose curve; tested in HEK293 cells
Cycloheximide cs: counter-screen hit for Shiga toxin inhibitors, cycloheximide; cell reporter, cycloheximide protein synthesis inhibition counterscreen; max response, %; 300,000 tested, 12% active; in the data active means max response mostly above about 13%, no sharp cut-off; inactive means mostly below about 14%; further: read at 38.3 µM for the half of the compounds with a filed dose
Pf growth 48h: P. falciparum growth inhibition at 48 hours (one generation). P. falciparum luciferase growth in erythrocytes, 48 h. Potency, µM (titrated, usually from 28.7 µM), usual class: inhibitors. 310,000 tested, 5.9% active. AID 504832
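A one-generation exposure of luciferase-tagged malaria parasites in RPMI 1640/Albumax erythrocyte culture, 37 C and 5% CO2. Inhibition is inferred from decreased luminescence after adding detection reagent.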
LASV entry inh: Lassa virus entry inhibition. Lassa virus pseudotype entry inhibition, cell reporter. AID 540256. 300,000 tested, 1.2% active. Potency, µM (doses to about 37.9 µM), hits mostly inhibitors; calls by dose curve; tested in HEK293 cells; further: nearly all actives have a fitted effect of over 50% in size
Each line names hits and unclear results; the compound was inactive in the other large screens. Hits are enriched below; roughly 19% of the tested compounds scored in any of these assays. Unless noted, the call rests on the fitted dose curve; in most records, active means well fitted inhibition curve with a large enough effect; inconclusive means small, poorly fitted or top-dose-only effect, or another doubt; inactive means no such curve, though single readings can be large or run the other way.

CCOC(=O)c1ccc(NC(=O)CSc2ccc(-c3ccccn3)nn2)cc1	Pf growth 96h inconclusive, LASV entry inh inconclusive
COc1ccc(C2Nc3ccccc3C(=O)N2c2ccc(C)cc2)cc1Cn1cc([N+](=O)[O-])cn1 (stereo not drawn)	Shiga toxin inh 50, Cycloheximide cs 38, Pf growth 48h inconclusive, LASV entry inh inconclusive
O=C(NC(=S)Nc1ccc(O)cc1)c1ccccc1Cl	Cycloheximide cs 34 (no result: Marburg entry inh, LASV entry inh)
O=C(CN1CCN(c2ccc(O)cc2)CC1)Nc1cc(S(=O)(=O)N2CCCC2)ccc1Cl	Pf growth 96h inconclusive, Pf growth 48h 9.28µM (no result: Marburg entry inh, LASV entry inh)
CCOC(=O)c1c(NC(=O)c2ccc(Br)cc2)sc2c1CCCC2	none (no result: Pf growth 96h, Shiga toxin inh, Marburg entry inh, Cycloheximide cs, Pf growth 48h)
CSc1nc2ccccc2n1CC(=O)Nc1ccccc1	none
Cc1noc(C)c1-c1ccc2ncnc(NCc3cccc(F)c3)c2c1	none (no result: Pf growth 96h, Marburg entry inh, Pf growth 48h, LASV entry inh)
O=C(Nc1ccc(F)cc1F)c1cccc(S(=O)(=O)N2CCCCC2)c1	Pf growth 96h inconclusive (no result: Shiga toxin inh, Marburg entry inh, Cycloheximide cs, LASV entry inh)
COc1ccc(/C=N/NC(=O)c2nc(-c3ccccc3)cc(-c3ccccc3)n2)cc1OC	Pf growth 96h 2.3µM, Marburg entry inh inconclusive, Pf growth 48h inconclusive, LASV entry inh inconclusive
CCN(CC)c1ccc(C(=S)NC2CCCCC2)cc1	Shiga toxin inh 76, Marburg entry inh inconclusive, Cycloheximide cs 24, Pf growth 48h inconclusive
Cc1c(NC(=O)C(C)OC(=O)c2cccs2)c(=O)n(-c2ccccc2)n1C (stereo not drawn)	none
O=S(=O)(Nc1cccc2cccnc12)c1ccc(S(=O)(=O)N2CCCC2)cc1	Pf growth 96h inconclusive, Marburg entry inh inconclusive, Pf growth 48h 10.4µM, LASV entry inh 8.2µM
Nc1c2ccccc2nc2ccccc12	Pf growth 96h 4.65µM, Marburg entry inh inconclusive, Pf growth 48h 5.22µM, LASV entry inh inconclusive
CC(=O)Nc1ccc(NC(=O)c2cc(-c3ccc(C)c(C)c3O)n[nH]2)cc1	Pf growth 96h 2.3µM, Cycloheximide cs 29, Pf growth 48h 12µM (no result: Marburg entry inh, LASV entry inh)
COc1ccc(OC)c(C2CC(c3c(-c4ccccc4)c4cc(Cl)ccc4[nH]c3=O)=NN2S(C)(=O)=O)c1 (stereo not drawn)	Pf growth 96h 2.1µM, Marburg entry inh inconclusive, Pf growth 48h 9.3µM, LASV entry inh inconclusive
C/C(=N\NC(=S)NCc1ccccc1)c1ccc(Br)cc1	Pf growth 96h inconclusive, Pf growth 48h inconclusive, LASV entry inh inconclusive
O=C(CC1Nc2ccccc2NC1=O)NCCc1ccccc1 (stereo not drawn)	Pf growth 96h inconclusive, Marburg entry inh inconclusive, Pf growth 48h inconclusive
O=C(NNc1nc2cc3c(cc2s1)OCCO3)c1ccc(F)cc1	Cycloheximide cs 33 (no result: Marburg entry inh, LASV entry inh)
Cc1sc2cc3c(c(C(=O)c4ccccc4)[n+]2c1C)-c1cccc2cccc-3c12	Pf growth 96h 0.33µM, Marburg entry inh 4.5µM, Pf growth 48h 0.83µM, LASV entry inh inconclusive
COc1ccc2c(c1)[C@@H]1[C@H](CO2)[C@H](c2ccccc2)[C@]2(C)C(=O)Nc3ccc(C)cc3C(=O)N12	Pf growth 96h inconclusive, Pf growth 48h 13µM (no result: Shiga toxin inh, Marburg entry inh, Cycloheximide cs, LASV entry inh)
CCNC(=S)N/N=C(\C)c1cccc(C(F)(F)F)c1	Pf growth 96h 12µM (no result: LASV entry inh)
O=C(CSc1nnnn1C1CCCCC1)NCc1ccc2c(c1)OCO2	Pf growth 96h inconclusive
COc1ccc(C2=Nc3nc(-c4ccccc4)cn3C(c3ccc(OC)cc3)C2)cc1 (stereo not drawn)	Pf growth 96h inconclusive, Pf growth 48h 2.9µM (no result: Marburg entry inh, LASV entry inh)
CCCC(C(=O)Nc1cccc(S(=O)(=O)N2CCCC2)c1)c1ccccc1 (stereo not drawn)	Pf growth 96h 10µM, Marburg entry inh inconclusive, Pf growth 48h inconclusive, LASV entry inh 7.1µM (no result: Shiga toxin inh, Cycloheximide cs)
COCCCn1c(=O)c2ccccc2n(CC(=O)N2CCCc3ccccc32)c1=O	Pf growth 48h inconclusive, LASV entry inh inconclusive
O=[N+]([O-])c1ccc(N2CCN(c3ccccc3O)CC2)c(Cl)c1	Pf growth 96h inconclusive, Shiga toxin inh 133.1, Marburg entry inh inconclusive, Cycloheximide cs 47.7, Pf growth 48h inconclusive
CCN(CC)c1ccc(NC(=O)COc2ccc(C#N)cc2)cc1S(=O)(=O)Nc1ccc(OC)cc1	Pf growth 96h 10µM, Marburg entry inh inconclusive, Pf growth 48h inconclusive, LASV entry inh inconclusive
CC(NC(=O)c1ccco1)C(=O)N1CCN(C(c2ccccc2)c2ccccc2)CC1 (stereo not drawn)	Pf growth 48h 13µM
Cc1cccc(C(=O)NC2CCCCCCC2)c1	Shiga toxin inh 78, Cycloheximide cs 45 (no result: Marburg entry inh, Pf growth 48h, LASV entry inh)
COc1ccccc1NC(=O)c1ccc(S(=O)(=O)N2CCCC2)cc1	none (no result: Marburg entry inh, Pf growth 48h, LASV entry inh)
CCCCN1CC(=O)N2[C@H](c3ccc(OC)cc3)[C@@H]3C(=O)N(CC)C(=O)[C@@H]3[C@]2(C)C1=O	none (no result: Marburg entry inh, LASV entry inh)
O=C(/C=C/c1ccc(F)cc1)N1CCc2ccccc2C1	none (no result: Shiga toxin inh, Marburg entry inh, Cycloheximide cs, LASV entry inh)
CCOC(=O)N1CCC(Nc2nc3ccccc3n3nnnc23)CC1	Cycloheximide cs 18.9, Pf growth 48h inconclusive
O=C(O)Cc1coc2ccc3ccccc3c12	Pf growth 96h inconclusive
Cc1cccc(Cn2c(-c3cccc(Br)c3)nc3ccccc32)c1	none (no result: Pf growth 96h, Shiga toxin inh, Marburg entry inh, Cycloheximide cs, Pf growth 48h)
CCCOc1ccc(N2C(=O)CC(N(CCC)C(=O)CCC(=O)O)C2=O)cc1 (stereo not drawn)	none (no result: Pf growth 96h)
CC12CN3CC(C)(CN(C1)C3c1c[nH]c3ccccc13)C2=O (stereo not drawn)	none
Cc1cccc(N/N=C/c2ccccc2O)c1	Pf growth 96h inconclusive, Shiga toxin inh 98, Marburg entry inh inconclusive, Cycloheximide cs 101, Pf growth 48h inconclusive
Cc1ccc(CCC(=O)Nc2ccc(C#N)cc2)o1	Pf growth 96h inconclusive (no result: Marburg entry inh, LASV entry inh)
CSc1ccc(/C=N/n2nnnc2N)cc1	Marburg entry inh inconclusive, Cycloheximide cs 27
COc1cccc(/C=N/NC(=O)C(C)n2nnc3ccccc32)c1 (stereo not drawn)	Cycloheximide cs 25
Cc1ccc(S(=O)(=O)N(C)C)cc1NC(=S)NCc1ccco1	Pf growth 96h inconclusive
O=[N+]([O-])c1cc(O)c2ncccc2c1	Pf growth 96h inconclusive, Marburg entry inh inconclusive, Cycloheximide cs 22, Pf growth 48h inconclusive, LASV entry inh inconclusive
COC(=O)CC1C(=O)NCCN1C(=S)Nc1cc(C)cc(C)c1 (stereo not drawn)	Pf growth 96h inconclusive
COc1ccc(N2CCN(C(CNC(=O)C3CCCCC3)c3ccco3)CC2)cc1 (stereo not drawn)	Pf growth 96h inconclusive, Pf growth 48h 13µM (no result: Shiga toxin inh, Cycloheximide cs)
CCn1c(-c2cc(-c3cc(OC)ccc3OC)nc3ccccc23)n[nH]c1=S	Pf growth 96h 0.37µM (no result: Pf growth 48h)
CCOC(=O)c1ccc(N=C2SC(C(=O)Nc3ccc(C(=O)O)cc3)CC(=O)N2Cc2cccs2)cc1 (stereo not drawn)	Marburg entry inh inconclusive, Pf growth 48h inconclusive
COc1ccc(/C(O)=C2/C(=O)C(=O)N(c3ccccn3)C2c2ccc(F)cc2)cc1 (stereo not drawn)	Pf growth 96h 6.6µM (no result: Marburg entry inh, LASV entry inh)
O=C(Nc1ccc(OC(F)(F)F)cc1)c1cc2ccccn2n1	none (no result: Pf growth 96h, Shiga toxin inh, Marburg entry inh, Cycloheximide cs, Pf growth 48h)
CCN(C)c1ccc(/C=N\n2nnnc2N)cc1	Pf growth 96h 2.6µM, Shiga toxin inh 65, Marburg entry inh inconclusive, Cycloheximide cs 29
Cc1cc(=O)oc2cc(OCC(=O)NCC3CCC(C(=O)O)CC3)ccc12 (stereo not drawn)	none (no result: Marburg entry inh, LASV entry inh)
